Assay outcomes (PubChem)
miR-21 reporter = qHTS Assay for Modulators of miRNAs and/orActivators of miR-21; HeLa miR-21 FLuc reporter, luciferase, 48 h; Potency, µM (top dose mostly 38.3 µM), for inactives: at the highest dose activity change, positive = activation, usual class: activators; 340,000 tested, under 10 active; AID 2288, 2010;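 also: % of control where 0% means no effect; miR-21 action dims this reporter so a rising signal means less miR-21 action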
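HeLa cells endogenously expressing miR-21, stably carrying CMV-driven firefly luciferase with a downstream miR-21 binding site, 2000 cells/well. Titrations up to approximately 40 uM, 48 hours; luciferase luminescence read.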
Nrf2 block = Nrf2 qHTS screen for inhibitors. A549 ARE-Fluc reporter, luciferase luminescence, 18-24 h. Potency, µM (doses to about 46 µM), for the others: at the top dose activity change, negative = inhibition, most hits filed as inhibitors. actives 2.1% (n = 360,000); also: potency is read from the fitted curve at half-maximal effect; % is scaled to controls: 0 for no effect and ±100 for the full control effect; nearly all actives have a fitted effect of over 60% in size
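Nrf2 function is reported as luminescence of an ARE-controlled luciferase in A549 cells. Compounds were tested at several concentrations, and a CellTiter-Fluor read on the same wells flagged cytotoxicity.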
PI4K2A block = qHTS for small molecular inhibitors of PI4K2A; Phosphatidylinositol 4-kinase type 2-alpha (Homo sapiens), Q9BTU6; purified PI4K2A, ADP-Glo luminescence, 1 h; active compounds read low; activity change, negative = inhibition, % at 76.9 µM; actives 0.13% (n = 420,000); in the data active = activity change below about -50%; inconclusive = mostly about -30% to -49%;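 also: -100% = wells without enzyme as full effect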
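In this quantitative HTS, ADP production by PI4K2A was quantified luminescently after 1 h at ambient temperature; 100 microM adenosine served as plate-quality control.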
Nrf2 ARE act = qHTS of Nrf2 Activators. AREc32 ARE-luciferase reporter (MCF7-derived line), luminescence, 24 h. Potency, µM (doses to about 46.1 µM), for inactives: at the highest dose activation, most hits filed as activators. actives 0.31% (n = 410,000); also: potency is read from the fitted curve at half-maximal effect; % of control where 0% means no effect; nearly all actives have a fitted effect of over 65% in size
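AREc32_Fluc, 1000 cells/well, OPTI-MEM + 5% FBS, o/n 37 deg C 5% CO2; 23 nL cpd by pin tool, 24 hr; Steady-Glo 30 min RT, luminescence.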
GALK inh = qHTS Assay for Inhibitors of Human Galactokinase (GALK) | P51570 | Purified GALK, Kinase-Glo residual ATP luminescence | Potency, µM (top dose mostly 57.5 µM), inactives show at the highest dose activity change, negative = inhibition, most hits filed as inhibitors | actives 0.007% (n = 270,000) | AID 1868, 2009; also: potency is read from the fitted curve at half-maximal effect; % is scaled to controls: 0 for no effect and ±100 for the full control effect
Target sequence (P51570 whole entry, looked up): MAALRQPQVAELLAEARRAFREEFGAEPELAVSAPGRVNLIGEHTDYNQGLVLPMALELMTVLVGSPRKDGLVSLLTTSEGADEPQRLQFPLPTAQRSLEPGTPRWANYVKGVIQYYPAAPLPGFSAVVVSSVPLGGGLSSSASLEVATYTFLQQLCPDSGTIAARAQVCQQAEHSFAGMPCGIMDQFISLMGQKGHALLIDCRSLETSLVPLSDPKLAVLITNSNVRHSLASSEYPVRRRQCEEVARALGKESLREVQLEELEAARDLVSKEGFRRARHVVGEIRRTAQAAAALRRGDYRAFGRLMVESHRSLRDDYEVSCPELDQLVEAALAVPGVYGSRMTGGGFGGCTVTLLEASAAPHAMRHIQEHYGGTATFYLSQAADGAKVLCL
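5 nM enzyme, 35 uM ATP, 100 uM galactose, 20 mM HEPES pH8.0, 5 mM MgCl2; 1 h RT; residual ATP by Kinase-Glo Plus luminescence, qHTS format.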
A549 tox = Nrf2 qHTS screen for inhibitors: counterscreen for cytotoxicity | A549 ARE-Fluc cells, CellTiter-Fluor viability, 18-24 h | Potency, µM (top dose mostly 46 µM), inactives show at the highest dose activity change, negative = cytotoxicity, hits mostly inhibitors | actives 0.16% (n = 390,000); also: potency is read from the fitted curve at half-maximal effect; % is scaled to controls: 0 for no effect and ±100 for the full control effect
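A549 ARE_Fluc cells in 5% FBS OPTI-MEM were exposed to compounds in concentration-response for 18-24 h at 37 deg C. Viability was read by CellTiter-Fluor fluorescence (Ex 405/Em 525) after 30 min, before the luciferase read.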
Starred values were filed as active, the others as inactive; [ ] = another dose, or the depositor's remark. In the library only some 2.2% were active in any assay of this set; here they are far more common. Unless noted, calls follow the shape of the dose curve; as a rule, active = well fitted curve in the direction sought with a large enough effect; inconclusive = small, poorly fitted or top-dose-only effect, or another doubt; inactive = no such curve, though single readings can be large; an effect the other way counts as inactive or inconclusive.

Screening CCc1cc2c(=O)c(-c3nc(C)cs3)coc2cc1O returned miR-21 reporter -20.7%, Nrf2 block 2.0%, PI4K2A block -1.2, Nrf2 ARE act inconclusive, GALK inh -1.0% and A549 tox 1.0%.
For COc1ccc(/C=C2\CCc3ccccc3C2=O)cc1Cn1cccn1 the results were miR-21 reporter -29.0%, Nrf2 block 2.31µM*, PI4K2A block -5.1, Nrf2 ARE act 17.4%, GALK inh -1.6% and A549 tox -17.5%.
`COC(=O)c1ccc(N2CCC(c3cc(-c4ccc(OC)cc4)n[nH]3)CC2)c([N+](=O)[O-])c1` gave miR-21 reporter 14.4%, Nrf2 block inconclusive, PI4K2A block -6.2, Nrf2 ARE act -0.4%, GALK inh 6.1% and A549 tox -29.6%.
`COc1ccc(NC(=O)c2ccc([N+](=O)[O-])s2)c([N+](=O)[O-])c1` gave miR-21 reporter -10.6%, Nrf2 block 2.9%, PI4K2A block 8.9, Nrf2 ARE act 10µM*, GALK inh -1.0% and A549 tox -19.2%.
Screening CCn1c(SCC(=O)NN=Cc2c(C)nn(-c3ccccc3)c2C)nnc1-c1ccc(OC)c(OC)c1 returned PI4K2A block 4.6.
Screening N#Cc1nc(Nc2cc(F)cc(F)c2)c2ncn(CCCO)c2n1 returned Nrf2 block 14.5% and A549 tox -5.2%.
Screening CCN(CC)c1ccc(NC(=O)CCS(=O)(=O)c2cc3c(cc2Cl)NC(=O)CO3)c(C)c1 returned miR-21 reporter 16.4%, Nrf2 block 16.4µM*, PI4K2A block -0.6, Nrf2 ARE act -1.9% and A549 tox inconclusive.
For COc1cc(-c2ccc3ncnc(N(C)Cc4csc(C)n4)c3c2)cc(OC)c1OC the results were Nrf2 block -23.4% and A549 tox 0.7%.
Screening O=S(=O)(c1ccc2nc(-c3ccccc3)[nH]c2c1)N1CCN(c2cccc(Cl)c2)CC1 returned miR-21 reporter -5.4%, Nrf2 block inconclusive, PI4K2A block 6.2, Nrf2 ARE act 2.9% and A549 tox -6.8%.
For CNc1ccc(Br)cc(C(=O)/C=C/c2ccc(OC)cc2)c1=O the results were miR-21 reporter 9.4%, Nrf2 block 0.1%, PI4K2A block 0.3, Nrf2 ARE act inconclusive, GALK inh 0.9% and A549 tox -0.3%.
Screening COc1ccc2cc(C#N)c(N3CCOCC3)nc2c1 returned miR-21 reporter 4.8%, Nrf2 block -9.0%, PI4K2A block 2.4, Nrf2 ARE act 0.1%, GALK inh -0.2% and A549 tox 1.5%.
Cc1ccc(C)c(OCC(=O)Nc2ccncc2)c1 was read as miR-21 reporter 4.2%, Nrf2 block 5.17µM*, PI4K2A block -11.1, Nrf2 ARE act 2.4%, GALK inh 0.3% and A549 tox 3.2%.
For Cc1ccc(C(=O)N/N=C\c2ccc(-c3ccc(Cl)c(Cl)c3)o2)cn1 the results were miR-21 reporter -1.7%, Nrf2 block 18.4µM*, PI4K2A block -13.7, Nrf2 ARE act -2.6% and A549 tox -17.1%.
`COc1ccccc1N1CCN(S(=O)(=O)c2ccc3[nH]c4c(c3c2)CCCC4)CC1` gave miR-21 reporter 18.0%, Nrf2 block 23.1µM*, PI4K2A block 0.1, Nrf2 ARE act 0.4% and A549 tox -12.2%.
Cc1cc(Cl)ccc1OCC(=O)Nc1ccncc1 was read as miR-21 reporter 2.5%, Nrf2 block 23.1µM*, PI4K2A block -6.8, Nrf2 ARE act -0.9%, GALK inh 1.5% and A549 tox -0.5%.
Screening CCOC(=O)C(=CNc1ccc2c(c1)nnn2-c1ccc(Cl)cc1)C(=O)OCC returned miR-21 reporter -6.5%, Nrf2 block 29.1µM*, PI4K2A block -3.5, Nrf2 ARE act 4.1%, GALK inh 3.2% and A549 tox inconclusive.
Screening Cc1nc2c(c(=O)n1CCC1=CCCCC1)c1nc3ccccc3nc1n2/N=C/c1ccccc1 returned miR-21 reporter -8.1%, Nrf2 block inconclusive, PI4K2A block 3.4, Nrf2 ARE act 0.7% and GALK inh 0.1%.
Screening O=C1CC(c2ccco2)CC(O)=C1C=Nc1cc(Cl)ccc1O (stereo not drawn) returned miR-21 reporter 3.5%, Nrf2 block inconclusive, PI4K2A block -23.9, Nrf2 ARE act 10µM*, GALK inh 1.4% and A549 tox -7.8%.
For CCOc1cc(C2NN=C(c3ccc(C)cc3)S2)ccc1O (stereo not drawn) the results were miR-21 reporter -61.8%, Nrf2 block inconclusive, PI4K2A block -2.0, Nrf2 ARE act 10.4%, GALK inh 0.3% and A549 tox 3.7%.
Screening COc1ccc(-c2nc(Cn3c(SCc4ccc(F)cc4)nc4cccnc43)c(C)o2)cc1 returned miR-21 reporter 0.3%, Nrf2 block 18.4µM*, PI4K2A block -2.7, Nrf2 ARE act -0.4% and A549 tox inconclusive.
For CNC(=O)C1CCC(Cn2c(=O)c3sccc3n(CC(=O)Nc3ccc(C)c(C)c3)c2=O)CC1 (stereo not drawn) the results were miR-21 reporter 21.6%, Nrf2 block 23.1µM*, PI4K2A block 0.2, Nrf2 ARE act 0.5% and A549 tox -16.9%.
For O=S(=O)(c1ccccc1)c1nc(-c2ccc(F)cc2)oc1N1CCCCCC1 the results were miR-21 reporter 4.0%, Nrf2 block 25.9µM*, PI4K2A block 4.7, Nrf2 ARE act 6.4% and A549 tox -11.8%.
O=C1Cc2cc(S(=O)(=O)N3CCN(c4ccc(C(F)(F)F)cc4)CC3)ccc2N1 was read as Nrf2 block inconclusive and A549 tox -25.2%[92.2 µM].
N#CC1=C(SCC(=O)NC2CC2)NC(=O)C(C#N)C12CCCCC2 (stereo not drawn) was read as miR-21 reporter -7.2%, Nrf2 block -9.8%, PI4K2A block 2.0, Nrf2 ARE act -0.3%, GALK inh 1.2% and A549 tox -0.2%[1.84 µM].
`Cc1ccc(C(=O)N(C)CC(=O)Nc2ccc(Cl)c(C(F)(F)F)c2)cc1S(=O)(=O)N1CCCCC1` gave Nrf2 block 5.8µM*, PI4K2A block 4.4, Nrf2 ARE act 0.1% and A549 tox inconclusive.
For Cc1ccc(NS(=O)(=O)c2ccc3c(c2)CCC(=O)N3)cc1F the results were Nrf2 block -12.8% and A549 tox 0.8%.
For Cc1ccc(C(=O)NNC(=S)NC(=O)c2ccccc2)cc1 the results were Nrf2 block 16.4µM*, PI4K2A block -4.7, Nrf2 ARE act 3.9% and A549 tox inconclusive.
`CCN(CC)C(=O)CC[C@@H]1CC[C@]2(CCCN(Cc3nccs3)C2)O1` gave PI4K2A block -0.8.
For COC(=O)[C@]1(CNS(=O)(=O)C2CC2)CC(=O)N(C)[C@@H]1c1ccccc1 the results were PI4K2A block -1.1.
